In PubChem BioAssay AID720579 (National Center for Advancing Translational Sciences (NCATS), 2013):
About 1,900 (0.61%) of roughly 310,000 compounds were called active. About 8% were inconclusive and are not listed. The call rests on the fitted dose curve; tested in A549 cells. What follows is part of a selection rich in actives, with near analogues and random picks from the rest. Entries that show only a call come without a potency.

Test: qHTS for Stage-Specific Inhibitors of Vaccinia Orthopoxvirus: mCherry Reporter Primary qHTS; further: nearly all actives have a fitted effect of over 35% in size
Settings: Vaccinia virus mCherry reporter infection, fluorescence; series mostly up to 36.5 µM
Potency means the concentration at half of the fitted maximal effect.

| SMILES | Potency |
| --- | --- |
| N#Cc1ccc(C(C(=O)NCc2ccccc2)n2c(=O)c(-c3ccco3)nc3ccccc32)cc1 (stereo not drawn) | inactive |
| COC(=O)[C@]12CCCCC=C1N(Cc1ccco1)C(=O)[C@H](CC(=O)NCCCCc1ccccc1)C2 | inactive |
| COC(=O)[C@]12CCCCC=C1N(CCC1=CCCCC1)C(=O)[C@H](CC(=O)N1CCSCC1)C2 | inactive |
| O=c1[nH]c(NCCO)nnc1Cc1ccc(Cl)cc1 | inactive |
| O=C(CC(CC(=O)c1ccccc1)c1ccco1)c1ccccc1 | inactive |
| CC1(Oc2ccc(Cl)cc2)CCN(Cc2csc3ccccc23)C1 (stereo not drawn) | inactive |
| COCc1cccc(-c2csc(C(O)c3ccc(F)cc3)n2)c1 (stereo not drawn) | inactive |
| CCN(CC)S(=O)(=O)c1ccc(N2CCN(C)CC2)c(NC(=O)Nc2ccccc2F)c1 | inactive |
| Cc1c(Cl)c([N+](=O)[O-])nn1Cc1ccc(C(=O)N/N=C\c2cc(Cl)ccc2O)o1 | 6.31 µM (active) |
| CCCCCCN1CCN(C2CN(Cc3cn(CCCCCC)nn3)S(=O)(=O)C2)CC1 (stereo not drawn) | inactive |
| CCOC(=O)N/N=C/c1cccnc1 | inactive |
| O=C1NC(Cc2ccccc2)c2nc3ccc(Br)cc3c(=O)n2-c2cc3ccccc3cc21 (stereo not drawn) | inactive |
| Cc1ccccc1-n1c(SCC(=O)NCc2cccs2)nnc1-c1ccncc1 | inactive |
| Cc1ccc(C(O)c2ncc(-c3ccccc3F)[nH]2)cc1F (stereo not drawn) | inactive |
| COc1cccc(-c2cc(NC(C)=O)c3ncc(-c4cccc(C(C)=O)c4)n3c2)c1 | inactive |
| CCCCn1nnnc1C(c1cccc(OC)c1OC)N1CCN(C/C=C/c2ccccc2)CC1 (stereo not drawn) | inactive |
| Cc1cc(C)c2c(=O)n3c(nc2c1)C(CC(C)C)NC(=O)c1cc2ccccc2cc1-3 (stereo not drawn) | 10 µM (active) |
| CCCc1nc2c3ccccc3ccn2c1Cc1ccccc1C(F)(F)F | inactive |
| CCOC(=O)[C@]12CCCC=C1N(CCC1=CCCCC1)C(=O)[C@H](CC(=O)N1CCN(C(=O)c3ccco3)CC1)C2 | inactive |
| CC1Cc2ccccc2N1S(=O)(=O)c1ccc(Cl)nc1 (stereo not drawn) | 15.8 µM (active) |
| CN1CCN(c2ccc3c(c2)OC[C@H](Cc2ccccc2)NS3(=O)=O)CC1 | inactive |
| CCCC[C@@H]1CN=C(N)N1CCCC | inactive |
| C/C(=N\NC(=O)c1ccccc1F)c1ccccn1 | 2 µM (active) |
| CCN1C(=O)[C@H]2[C@@H](c3ccc(C(F)(F)F)cc3)N[C@]3(CCCN(Cc4ccc(Br)cc4)C3=O)[C@H]2C1=O | inactive |

| SMILES | Potency |
| --- | --- |
| CCN(CC)S(=O)(=O)c1cc(C(=O)Nc2cc(S(=O)(=O)N3CCOCC3)ccc2N2CCCC2)ccc1F | inactive |
| COc1ccc(/C=C/C(=O)c2ccc(NS(=O)(=O)c3ccc(C)cc3)cc2)cc1O | 12.6 µM (active) |
| COc1ccc(-c2cc(C(=O)N/N=C/c3cccnc3)c3ccccc3n2)c(OC)c1 | inactive |
| CCOC(=O)[C@]12CCCC=C1N(CCC1=CCCCC1)C(=O)[C@H](CC(=O)N1CCCCC1)C2 | inactive |
| COC(=O)CC1C(C)(C)C(OC(C)=O)C2CC3=C4CC(=O)OC(c5ccoc5)[C@]4(C)CCC3[C@@]1(C)C2=O (stereo partly drawn) | inactive |
| Cc1ccc2nc(-c3ccccc3)c(CC3CCCCC3)n2c1 | inactive |
| CN(Cc1ccccc1)C(=O)c1ccc(COc2ccccc2)cc1 | inactive |
| CCCCOCCCNC(=O)C[C@@H]1C[C@@]2(C(=O)OCC)CCCC=C2N(CCC2=CCCCC2)C1=O | inactive |
| COc1ccc(Cn2c(=O)[nH]c3cc(C(=O)N4CCN(C(=O)c5ccco5)CC4)ccc3c2=O)cc1 | inactive |
| S=C(NCc1cccnc1)Nc1ccc(Cl)cc1Cl | inactive |
| C=CC[C@@H](Cc1ccc(F)cc1)C(=O)OC[C@H]1CCCN1C(=O)[C@H](CC=C)CC(=O)N(CCO)Cc1ccccc1 | inactive |
| NC(=S)NN=Cc1ccc(OC(=O)COc2cc(Cl)c(Cl)cc2Cl)cn1 | 11.2 µM (active) |
| CN1CCc2nc(SC(C(=O)O)c3ccccc3)c(C#N)c(-c3cccs3)c2C1 (stereo not drawn) | inactive |
| c1ccc2sc(NN=C3CCCC3)nc2c1 | inactive |
| Cc1[nH]c(=O)c(C(=O)/C=C/c2ccccc2)c2c1CCCC2 | 3.16 µM (active) |
| CC(=O)C1=CCC(c2ccccc2)N(S(=O)(=O)c2ccc(C)cc2)C1 (stereo not drawn) | inactive |
| CCCCC(=O)N(C)c1c(CC)nc2c(OCc3ccc(S(C)(=O)=O)cc3)cccn12 | inactive |
| COc1ccc2sc(-c3ccc(N(C)C)cc3)c(C#CCO)c2c1 | 12.6 µM (active) |
| COc1ccccc1Cc1c(-c2ccc(Cl)cc2)nc2ccc(Cl)cn12 | inactive |
| CN(C)CCNC(=O)c1ccc(-c2cn3c(-c4ccc(Oc5ccccc5)cc4)cnc3cn2)cc1 | inactive |
| CCCCCNC(=O)C(c1ccc(OC)cc1)n1c(=O)c(-c2ccccc2)nc2ccccc21 (stereo not drawn) | inactive |
| CC1(C(=O)Nc2cccc(Oc3ccccc3)c2)CCN1Cc1ccccc1Cl (stereo not drawn) | inactive |
| COC(=O)Cc1ccc(Oc2ncc(C(F)(F)F)cc2Cl)cc1 | inactive |
| CC(C)=CCc1ccc(O)c(=O)cc1C(C)C | 3.16 µM (active) |

| SMILES | Potency |
| --- | --- |
| COc1cc2nc(N3CCCN(C)CC3)nc(NC(C)C)c2cc1OC | inactive |
| COc1ccc(-c2cc(C(=O)Nc3ccccc3O)c3ccccc3n2)cc1 | inactive |
| CC1(C(=O)Nc2cccnc2)Cc2c(-c3ccccc3)ccnc2O1 (stereo not drawn) | inactive |
| CC1(C)CCSC(/C=C/c2ccccc2)=N1 | 11.2 µM (active) |
| OC[C@@H]1CN(Cc2cccs2)C[C@H](n2cnc3c(NC4CCCC4)ncnc32)O1 | inactive |
| CC(C)NC(=S)NN=C1CCCCCCCCCCC1 | inactive |
| CC(C)C[C@@H]1Cc2[nH][nH]c(=O)c2[C@H](CCc2ccccc2)O1 | inactive |
| O=C(Nc1ccccn1)C1CCN(S(=O)(=O)c2ccccc2)CC1 | inactive |
| CCNC(=O)N1c2ccccc2Sc2ccccc21 | inactive |
| COc1cc(C(=O)N[C@@H](C)C(=O)NCc2ccco2)cc(OC)c1OC | inactive |
| Cc1cc(C)nc(N/N=C/c2c(C)oc3ccccc23)n1 | inactive |
| CC(OC(=O)c1ccc(Cl)cc1O)C(=O)NCCC1=CCCCC1 (stereo not drawn) | inactive |
| c1ccc(-c2nccc(-c3ccc(-n4cnc5ccccc54)cc3)n2)nc1 | 11.2 µM (active) |
| C=C1C([C@@]2(C)C(OC(C)=O)CC(=O)O[C@@](C)(COC(C)=O)C2CC(=O)OC)C(OC=O)C(OC(=O)C(O)C(C)CC)[C@]2(C)C(c3ccoc3)CC(=O)C12O (stereo partly drawn) | 2 µM (active) |
| Cc1ccc(S(=O)(=O)N2CCC(C(=O)Nc3cc(C)ccc3C)CC2)cc1 | inactive |
| COc1ccc2sc(-c3ccc(S(C)(=O)=O)cc3)c(C#Cc3cncn3C)c2c1 | inactive |
| COc1ccc(C(C#N)=C2C=CC(=NO)c3ccccc32)cc1 | inactive |
| O=C(Nc1cccc2ccccc12)c1[nH]c(-c2ccccc2)c2c1C(=O)N(C1CC1)C2=O | inactive |
| COc1ccc(-c2ccc(C(=O)NCCN3CCOCC3)c3occc23)c(C)c1 | inactive |
| O=C(CCCN1C(=O)C(c2ccccc2)Oc2cccnc21)Nc1ccccc1Br (stereo not drawn) | inactive |
| CCCCC(CCCC)c1ccc(C=Nc2ccc(/C=C/c3ccnc4ccccc34)cc2)cc1 | inactive |
| CCCCCCOc1ccc(OC(=O)c2cccnc2)cc1 | 10 µM (active) |
| C=CC(=O)Nc1ccc(Nc2ccnc(Nc3ccc(N4CCN(C)CC4)cc3)n2)cc1 | 5.01 µM (active) |
| O=C(Nc1ccc(NC(=O)c2ccccc2F)cc1)c1ccccc1F | inactive |

| SMILES | Potency |
| --- | --- |
| Cc1cc2c(cc1C)N1C(=O)c3cc4ccccc4cc3NC(=O)C1C(=O)N2 (stereo not drawn) | inactive |
| CCc1cc(C(=O)N(CC)CC(=O)Nc2c(F)cccc2F)sc1C | inactive |
| Cc1ccc(-c2ccnc(-n3ncc(C(=O)N(C)Cc4cccc5ncccc45)c3C3CC3)n2)o1 | inactive |
| COCOc1cccc(CN2CCC(C)(Oc3ccc(SC)cc3)C2)c1 (stereo not drawn) | inactive |
| COc1ccc2c(c1O)-c1cccc3c1[C@@H](C2)N(C)CC3 | inactive |
| CC(=O)Nc1cccc(-c2cc(NC(C)=O)c3ncc(-c4ccccc4)n3c2)c1 | inactive |
| Cc1nc2ccccc2cc1C(=O)N/N=C/c1ccc([N+](=O)[O-])cc1 | inactive |
| Cc1ccc(NC(=O)c2cc(-c3ccccc3O)n[nH]2)cc1C | inactive |
| CCOc1ccc(S(=O)(=O)Nc2ccc(OC)nc2)cc1 | inactive |
| CC1=C(C(=O)Nc2ccccc2)SCCO1 | inactive |
| Cc1cc2ccccn2c1C(C[N+](=O)[O-])c1c(F)cccc1Cl (stereo not drawn) | 10 µM (active) |
| OC[C@@H]1CN(Cc2ccc(F)cc2)C[C@H](n2cnc3c(NC4CCCC4)ncnc32)O1 | inactive |
| COc1ccc(NS(=O)(=O)c2ccc(NC(=S)NC(=O)/C=C/c3ccc(C)cc3)cc2)nn1 | inactive |
| CN(C)CCNC(=O)Nc1cccc(Cl)c1Cl | inactive |
| Fc1ccc(-c2nnc(CSc3nnc(-c4ccc5c(c4)OCO5)o3)o2)cc1 | 28.2 µM (active) |
| O=C(N/N=C/c1ccccc1O)/C(=C/c1ccccc1)CCO | 7.08 µM (active) |
| COc1ccc(C(C)(C)C)cc1NC(=O)CN(C)C1=NS(=O)(=O)c2ccccc21 | inactive |
| Cc1ccc(S(=O)(=O)Nc2nc(C)cc(N/N=C/c3ccc(O)cc3)n2)cc1 | inactive |
| O=C(Nc1cccc(NC(=O)c2ccc(Br)cc2)c1)c1ccccc1 | inactive |
| CC(C)c1cccc(-c2csc(C(O)c3ccccc3)n2)c1 (stereo not drawn) | inactive |
| CC(=O)N1Cc2cc(C(=O)NCc3cccc(F)c3)nc(-c3cccc(C4=CCCCC4)c3)c2[C@H]1CCO | inactive |
